Laboratory results: PubChem BioAssay (NCATS)
Records with an inconclusive call do not appear. Active and inactive are the calls of the source. Calls follow the shape of the dose curve; as a rule, active = well fitted curve in either direction with a large enough effect (not every such curve was filed as active); inconclusive = small, poorly fitted or top-dose-only effect, or another doubt; inactive = flat fitted curve, though single readings scatter.

What follows are compounds tested against Mitogen-activated protein kinase 10 (Mus musculus) (UniProt Q61831) (assay: JNK3 AlphaScreen Assay (AID 530;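 also: kinase came from lysate of stimulated human HepG2 cells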)). Details: JNK3 lysate, c-Jun phosphorylation; series mostly up to 57.1 µM.
Summary of the method: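 Phosphorylation of biotinylated GST-cJun(1-79) at Ser73 is measured by AlphaScreen proximity luminescence. Enzyme is JNK3 in HepG2 lysates activated with interleukin-1beta and tumor necrosis factor alpha; ATP is 10 uM final.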

outcome, inactive:
COC(=O)[C@@]1(Cc2ccc(F)cc2)[C@H]2c3cc(C(=O)N4CCCC4)n(CCc4ccccn4)c3C[C@H]2CN1C(=O)c1ccccc1
COC(=O)[C@@]1(Cc2ccc(OC)cc2)[C@H]2c3cc(C(=O)N(C)C)n(Cc4c(CO)[nH]cc(C)c4=O)c3C[C@H]2CN1C(=O)c1ccccc1
C[C@@H](C(=O)NCC1CC1)[C@H]1C[C@]1(C)[C@H](NC(=O)OCc1ccccc1)c1ccccc1
COC(=O)[C@@H]1C[C@H]1[C@@H](NS(=O)(=O)c1ccccc1)c1ccccc1
COC(=O)[C@@]1(Cc2ccc(F)cc2)[C@H]2c3cc(C(=O)N(C)C)n(CCSCCO)c3C[C@H]2CN1C(=O)c1ccccc1
COC(=O)[C@@]1(Cc2ccc(F)cc2)[C@H]2c3cc(C(=O)N(C)C)n(CCO)c3C[C@H]2CN1C(=O)c1ccccc1
COCCNC(=O)[C@H]1C[C@@H]1[C@H](NP(=O)(c1ccccc1)c1ccccc1)c1ccccc1
COC(=O)[C@@]1(Cc2ccc(OC)cc2)[C@H]2c3cc(C(=O)N4CCCC4)n(Cc4ccc(OC(F)(F)F)cc4)c3C[C@H]2CN1C(=O)c1ccccc1
C[C@@H](C(=O)NCC1CC1)[C@@H]1C[C@@]1(C)[C@@H](NC(=O)OCc1ccccc1)c1ccccc1
C[C@@H](C(=O)Nc1ccc2ccccc2c1)[C@H]1C[C@]1(C)[C@H](NC(=O)c1cccnc1)c1ccccc1
Cc1cc(C(=O)N[C@H](c2ccccc2)[C@@]2(C)C[C@@H]2[C@@H](C)C(=O)Nc2ccc3ccccc3c2)no1
